According to the supplement of paper PMC12669032:
A number with no mark means an inactive call.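 How the source made its calls: active = AUC reduced over 20% with Padj below 0.05 in at least 2 of 3 replicates; inactive = otherwise.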

Tests used:
Roseburia intestinalis = test: growth AUC relative to DMSO control (median of replicates) (fraction); higher = more growth (less inhibition), active = hit call of the paper; conditions: 20 µM; 24 h
Method in brief: (§1)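 OD600 was recorded every hour for 24 h in anaerobic monocultures of gut bacteria kept at 37 °C in mGAM, seeded at OD600 0.05 and given 20 µM compound in 1% DMSO. The area under each growth curve was scaled to the plate median of solvent-only wells, or to row and column medians for the industrial chemical plate. Before this step, the minimum OD was set to 0. Reported values are medians of three biological replicates run on separate days.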

Streptococcus salivarius = test: as above; conditions: 20 µM; 24 h
Method in brief: as §1

SMILES | growth AUC (Roseburia intestinalis) | growth AUC (Streptococcus salivarius)
CC(C)(C)C(O)C(Oc1ccc(-c2ccccc2)cc1)n1cncn1 (mixture of isomers) | 1.02 | 1.01
O=c1oc2ccccc2c(O)c1C(CC(O)c1ccc(-c2ccc(Br)cc2)cc1)c1ccccc1 (stereo unspecified) | 0.654 (active) | 0.553 (active)
O=C(NC(=O)c1c(F)cccc1F)Nc1ccc(Cl)cc1 | 0.983 | 0.992
CCCCc1c(C)nc(NCC)nc1OS(=O)(=O)N(C)C | 1.03 | 1.02
COC(=O)c1ccccc1S(=O)(=O)NC(=O)N(C)c1nc(C)nc(OC)n1 | 0.998 | 1.01
Cc1[nH]c(=O)n(C(C)(C)C)c(=O)c1Cl | 0.986 | 1.02
Nc1ccncc1 | 0.981 | 0.981
CC(C)(C)N(NC(=O)c1ccc(Cl)cc1)C(=O)c1ccccc1 | 1.08 | 0.987
O=S(=O)(c1ccccc1)c1ccccc1 | 0.956 | 0.943
OC(Cn1cncn1)(c1ccc(F)cc1)c1ccccc1F (stereo unspecified) | 0.966 | 1.01
Cc1cc(Cl)ccc1O | 1.01 | 1.04
CC(C)(C)[C@@H](O)[C@H](Oc1ccc(Cl)cc1)n1cncn1 | 1.08 | 1.04
FC(F)C(F)(F)OCC(Cn1cncn1)c1ccc(Cl)cc1Cl (stereo unspecified) | 0.956 | 0.996
